In PubChem BioAssay one finds composite z-score, composite Z-score and z-score data, which are given here for six molecules.

The target of assay [1] is Albumin (Bos taurus) (UniProt P02769). The experiment in a line: bovine serum albumin binders on microarray, profiling panel, artefact control for SMM control protein annotation, biochemical, small-molecule microarray, Alexa647 label, 635/667 nm fluorescence (AID 1118).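 Also: score merges 667 nm emission intensity and signal-to-noise per printed compound spot.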 The note with it: BSA-A647 binding, fluorescence 635 nm, higher = more signal.
Sequence of Albumin (Bos taurus) (P02769 whole entry, looked up): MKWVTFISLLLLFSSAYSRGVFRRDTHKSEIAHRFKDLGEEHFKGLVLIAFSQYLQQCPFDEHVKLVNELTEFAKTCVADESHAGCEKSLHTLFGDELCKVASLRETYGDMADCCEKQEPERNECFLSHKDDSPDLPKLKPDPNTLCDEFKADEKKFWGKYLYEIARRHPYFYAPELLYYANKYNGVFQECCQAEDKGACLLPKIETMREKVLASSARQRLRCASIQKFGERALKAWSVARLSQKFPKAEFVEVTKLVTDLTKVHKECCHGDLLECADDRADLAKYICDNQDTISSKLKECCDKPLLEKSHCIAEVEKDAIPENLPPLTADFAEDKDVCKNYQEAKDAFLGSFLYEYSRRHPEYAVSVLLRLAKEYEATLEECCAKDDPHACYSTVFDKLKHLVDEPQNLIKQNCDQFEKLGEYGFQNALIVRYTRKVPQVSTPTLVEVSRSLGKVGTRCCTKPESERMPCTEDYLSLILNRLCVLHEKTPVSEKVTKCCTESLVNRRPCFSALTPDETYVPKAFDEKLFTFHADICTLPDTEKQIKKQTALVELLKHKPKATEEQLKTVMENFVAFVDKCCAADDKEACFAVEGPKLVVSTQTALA
Assay [2] in a line: small-molecule microarray binders of probe aXIP, primary screen, biochemical, NeuroSMM set, 635/667 nm fluorescence (AID 1119).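 Also: probe is the protein aXip251-270 applied at 1 µg/mL to compound-printed slides; binding of probe to printed compounds measured as 667 nm fluorescence plus signal to noise.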 The note with it: higher = more signal, called active from +8 up or from −8 down.
The nature of assay [3]: small-molecule binders of probe aNOTCH3, primary screen, biochemical, small-molecule microarray, 635/667 nm fluorescence (AID 1120).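 Also: probe is a biotin-tagged antibody raised against NOTCH3 rather than NOTCH3 protein; score merges spot fluorescence near 667 nm with spot signal to noise.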 As to conditions: higher = more signal.
Assay [4] is described as follows: small-molecule binders of probe aNOTCH2, primary screen, biochemical, small-molecule microarray, 635/667 nm fluorescence (AID 1121).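 Also: score merges feature fluorescence read at 667 nm with its signal to noise.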 As to conditions: higher = more signal.
Assay [5] concerns the target Carbonic anhydrase 2 (Homo sapiens) (UniProt P00918). The assay is described as follows: CAII small-molecule binders, profiling panel, biochemical, small-molecule microarray, Alexa647-labelled CAII (AID 1122). As to conditions: CAII-A647 binding fluorescence, higher = more signal.
The nature of assay [6]: COS7 lysate on small-molecule microarray, probe aHis, 635 nm (AID 1123).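 Also: z-score combines 667nm fluorescence intensity with signal-to-noise per printed compound spot.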 As to conditions: COS7 cell lysate, fluorescence, higher = more signal.
The nature of assay [7]: compound binding in COS7 lysate, probe aLAP1, primary screen, cell lysate, small-molecule microarray (AID 1124).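 Also: lysate comes from COS7 cells expressing LAP1 and is applied at 0.3 µg/mL; score merges spot fluorescence near 667 nm with signal-to-noise over triplicate slides.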 As to conditions: probe aLAP1, fluorescence, higher = more signal.
For assay [8], the system named is Sam68 (KHDRBS1). The experiment in a line: Sam68 small-molecule binders, primary screen, biochemical, small-molecule microarray, 635 nm fluorescence (AID 1125).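 Also: score merges 667 nm channel intensity with signal to noise over triplicate slides.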 The note with it: small-molecule microarray binding, higher = more signal.
Assay [9] deals with Chordin-like protein 2 (CHRDL2). The assay is described as follows: CHRDL2 small-molecule binders, primary screen, biochemical, small-molecule microarray, 635 nm fluorescence (AID 1126).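 Also: printed compound slides probed with Chrdl2 protein at 4 µg/mL for 1 h at 4 C; score merges 667 nm emission intensity with signal to noise over three replicate slides.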 The note with it: small-molecule microarray binding, fluorescence 635 nm; higher = more signal.
Assay [10] deals with Concanavalin-A (Canavalia ensiformis) (UniProt P02866). The experiment in a line: ConA small-molecule binders, primary screen, artefact control for SMM control protein annotation, biochemical, small-molecule microarray, Alexa647 label, 635 nm (AID 1127).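 Also: z combines 667 nm emission intensity with signal-to-noise across three replicate slides.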 As to conditions: ConA-A647 binding fluorescence, higher = more signal.
Sequence of Concanavalin-A (Canavalia ensiformis) (P02866 whole entry, looked up): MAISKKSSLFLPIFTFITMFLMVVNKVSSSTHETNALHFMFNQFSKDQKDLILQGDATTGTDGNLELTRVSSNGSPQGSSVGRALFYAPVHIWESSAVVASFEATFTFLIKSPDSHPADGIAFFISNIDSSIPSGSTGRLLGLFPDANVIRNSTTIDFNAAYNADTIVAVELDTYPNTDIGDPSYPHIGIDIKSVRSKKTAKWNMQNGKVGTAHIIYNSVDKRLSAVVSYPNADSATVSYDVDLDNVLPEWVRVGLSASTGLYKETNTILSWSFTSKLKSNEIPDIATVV
A short description of assay [11]: anti-His antibody binders, primary screen, artefact control for SMM control protein annotation, biochemical, small-molecule microarray, 635 nm fluorescence (AID 1128).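 Also: score merges feature fluorescence with signal-to-noise for each printed compound spot.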 The note with it: anti-His Alexa647 antibody binding, higher = more signal.
Assay [12] deals with Human papillomavirus type 1a E7 protein (residues 1-88). The assay is described as follows: HPV1a E7 small-molecule binders, primary screen, biochemical, small-molecule microarray, residues 1-88, 635 nm (AID 1129). The note with it: small-molecule microarray binding, fluorescence 635 nm; higher = more signal.
Assay [13] concerns the target Focal adhesion kinase 1 (Homo sapiens) (UniProt Q05397). The experiment in a line: small-molecule microarray binders of FAK, primary screen, biochemical, 635/667 nm fluorescence, BSA, DTT (AID 1130).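 Also: composite of spot emission at 667 nm and signal to noise over triplicate slides.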 As to conditions: PTK2 binding, 635 nm fluorescence, higher = more signal.
Assay [14] concerns Fibrinogen (Alexa647-labelled). The experiment in a line: fibrinogen binders on compound microarrays, profiling panel, artefact control for SMM control-protein annotation, biochemical, small-molecule microarray, 635/667 nm fluorescence (AID 1131).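 Also: z-score merges 667 nm fluorescence with per-spot signal-to-noise over triplicate slides.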 As to conditions: fibrinogen-A647 binding fluorescence, higher = more signal.
The target of assay [15] is Follistatin (Homo sapiens) (UniProt P19883). The experiment in a line: follistatin binders on small-molecule microarrays, primary screen, biochemical, small-molecule microarray, 635/667 nm fluorescence (AID 1132). As to conditions: FST binding, 635 nm fluorescence, higher = more signal.
Sequence of Follistatin (Homo sapiens) (P19883 whole entry, looked up): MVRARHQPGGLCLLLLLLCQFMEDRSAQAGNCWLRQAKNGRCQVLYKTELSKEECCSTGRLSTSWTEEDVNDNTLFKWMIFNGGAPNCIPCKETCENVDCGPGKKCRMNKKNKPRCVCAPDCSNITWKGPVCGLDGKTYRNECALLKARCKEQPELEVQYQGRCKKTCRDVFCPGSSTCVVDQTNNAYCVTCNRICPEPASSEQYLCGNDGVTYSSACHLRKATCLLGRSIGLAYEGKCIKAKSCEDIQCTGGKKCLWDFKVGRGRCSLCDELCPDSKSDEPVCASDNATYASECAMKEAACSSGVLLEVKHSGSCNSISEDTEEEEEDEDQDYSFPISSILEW
The target in assay [16] is Fibroblast growth factor 2 (Homo sapiens) (UniProt P09038). The experiment in a line: FGF2 binders on small-molecule microarrays, primary screen, biochemical, small-molecule microarray, 635/667 nm fluorescence (AID 1133). As to conditions: small-molecule microarray binding, FGF2, fluorescence 635/667; higher = more signal.
Sequence of Fibroblast growth factor 2 (Homo sapiens) (P09038 whole entry, looked up): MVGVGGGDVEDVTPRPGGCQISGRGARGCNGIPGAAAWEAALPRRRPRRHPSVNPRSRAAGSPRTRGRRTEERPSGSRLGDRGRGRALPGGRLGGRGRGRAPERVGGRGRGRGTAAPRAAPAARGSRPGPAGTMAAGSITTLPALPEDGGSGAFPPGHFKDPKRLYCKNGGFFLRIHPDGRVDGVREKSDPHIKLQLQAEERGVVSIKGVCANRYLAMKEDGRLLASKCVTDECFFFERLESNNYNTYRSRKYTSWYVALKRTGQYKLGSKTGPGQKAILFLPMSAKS
Assay [17] in a line: mitochondrial membrane potential change in A549 cells, profiling panel, cell-based, JC-1 fluorescence, basal, 24 h, 100 nL (AID 1138).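 Also: A549 lung adenocarcinoma cells under basal conditions with no added stimulus; test concentration not given here.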 The note with it: higher = more signal.
Assay [18] deals with Lefty1. The experiment in a line: Lefty1 binders on small-molecule microarrays, primary screen, biochemical, small-molecule microarray, 635/667 nm fluorescence (AID 1139). As to conditions: small-molecule microarray binding, fluorescence 635/667; higher = more signal.
The test system of assay [19] is wheat germ agglutinin (Triticum aestivum), Alexa647-labelled. The assay is described as follows: wheat germ agglutinin binders on compound microarrays, profiling panel, artefact control for SMM control-protein annotation, biochemical, small-molecule microarray, 635/667 nm fluorescence (AID 1140).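 Also: score merges 667 nm feature emission with signal to noise over triplicate slides.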 The note with it: WGA-A647 binding, 635 nm fluorescence, higher = more signal.

Assay [20] deals with Luciferin 4-monooxygenase (Photinus pyralis) (UniProt P08659). The assay is described as follows: firefly luciferase enzyme inhibitors, primary screen, biochemical, luminescence, purified enzyme, 2006 set (AID 1141).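 Also: cell-free assay with purified firefly luciferase at 100 ng per well in PBS; test concentration not given here.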 As to conditions: SteadyGlo luminescence, 30 min, higher = more signal, called active from +8 up or from −8 down.
Sequence of Luciferin 4-monooxygenase (Photinus pyralis) (P08659 whole entry, looked up): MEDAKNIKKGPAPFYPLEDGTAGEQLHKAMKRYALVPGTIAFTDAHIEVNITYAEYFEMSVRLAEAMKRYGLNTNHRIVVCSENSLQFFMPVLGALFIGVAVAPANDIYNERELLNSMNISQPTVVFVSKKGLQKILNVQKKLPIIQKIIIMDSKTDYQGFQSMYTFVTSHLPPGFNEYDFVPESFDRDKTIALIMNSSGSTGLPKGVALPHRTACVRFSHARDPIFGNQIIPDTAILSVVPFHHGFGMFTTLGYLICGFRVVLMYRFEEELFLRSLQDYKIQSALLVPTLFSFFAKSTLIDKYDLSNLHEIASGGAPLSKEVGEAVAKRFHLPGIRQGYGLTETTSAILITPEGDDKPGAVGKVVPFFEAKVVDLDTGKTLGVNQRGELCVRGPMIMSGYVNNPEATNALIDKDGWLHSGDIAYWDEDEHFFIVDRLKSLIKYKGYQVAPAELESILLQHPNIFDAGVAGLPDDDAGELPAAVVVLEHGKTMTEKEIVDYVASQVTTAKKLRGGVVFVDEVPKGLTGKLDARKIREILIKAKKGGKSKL

Active and inactive are the calls of the source.

Sequence of Focal adhesion kinase 1 (Homo sapiens) (Q05397 whole entry, looked up): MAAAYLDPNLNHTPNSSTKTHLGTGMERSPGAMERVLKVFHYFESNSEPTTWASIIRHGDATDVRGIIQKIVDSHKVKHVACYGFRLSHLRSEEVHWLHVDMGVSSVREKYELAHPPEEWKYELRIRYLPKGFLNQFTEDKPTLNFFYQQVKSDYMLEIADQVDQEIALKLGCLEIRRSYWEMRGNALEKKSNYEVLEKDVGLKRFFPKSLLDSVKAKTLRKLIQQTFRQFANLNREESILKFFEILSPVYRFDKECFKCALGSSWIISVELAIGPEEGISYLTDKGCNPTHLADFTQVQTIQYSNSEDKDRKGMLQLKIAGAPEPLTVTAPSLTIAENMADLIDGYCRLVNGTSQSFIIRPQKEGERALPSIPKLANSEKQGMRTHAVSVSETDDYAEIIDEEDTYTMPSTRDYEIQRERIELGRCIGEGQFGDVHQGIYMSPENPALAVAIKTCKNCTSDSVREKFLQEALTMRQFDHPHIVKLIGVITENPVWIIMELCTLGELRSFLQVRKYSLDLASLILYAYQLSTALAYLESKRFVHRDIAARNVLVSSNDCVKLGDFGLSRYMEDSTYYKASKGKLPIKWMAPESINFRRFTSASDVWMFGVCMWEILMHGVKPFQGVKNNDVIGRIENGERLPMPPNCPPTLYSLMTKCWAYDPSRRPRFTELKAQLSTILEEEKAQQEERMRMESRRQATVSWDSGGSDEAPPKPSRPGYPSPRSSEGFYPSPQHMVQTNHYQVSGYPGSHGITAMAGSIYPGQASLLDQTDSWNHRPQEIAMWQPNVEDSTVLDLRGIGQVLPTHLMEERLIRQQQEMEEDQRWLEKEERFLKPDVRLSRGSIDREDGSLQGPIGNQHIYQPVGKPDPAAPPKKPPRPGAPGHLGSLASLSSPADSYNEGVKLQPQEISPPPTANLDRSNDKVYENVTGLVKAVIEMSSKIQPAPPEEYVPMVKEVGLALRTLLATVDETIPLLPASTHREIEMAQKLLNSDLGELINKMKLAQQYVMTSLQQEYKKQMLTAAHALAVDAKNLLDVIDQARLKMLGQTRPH

On to `COc1ccc(COC(=O)NN=C2C[C@@H](O)[C@@H](O)[C@@H]3[C@@H]4C(=O)N(Cc5ccc6c(c5)OCO6)C(=O)[C@@H]4CC[C@@H]23)cc1`, for which the composite z-score in assay [1] was -0.152; in [3], 0.218; in assay [4], 0.015; in assay [5], -0.244; in [6] it was 0.115; in [7], 0.616. Further, the composite z-score in assay [8] is -0.395; in assay [9] it was -0.54; in [10], -1.3; in assay [11], -0.272; in assay [12], -0.568; in assay [13], 0.256. The composite z-score in assay [14] is 0.144; in assay [15], -0.989; in assay [16] it was -0.922; in [18], -0.86; in [19], 0.247. In assay [2], the composite Z-score is -0.463 (inactive). In addition, the z-score in [17] is 0.982; in assay [20], -0.283 (inactive).

`Cc1cc2c(nc1C)CCCN2CC(O)CN1CCN(C)CC1` (stereo not given): the composite z-score in [1] is -0.562; in assay [3] it was -0.0636; in assay [4] it was -0.149; in assay [5] it was 0.622; in assay [6] it was 0.387; in assay [7], 0.289. For the same molecule, the composite z-score in assay [8] was 0.693; in [9], 0.731; in assay [10], 1.02; in assay [11], 1.51; in [12], 0.1; in [13] it was 0.648. The composite z-score in [14] is -0.702; in [15], 0.936; in assay [16] it was 0.688; in [18] it was 0.409; in [19], 1.02. In addition, the composite Z-score in [2] was 1.03 (inactive). Further, the z-score in [17] is 0.63; in assay [20], 0.246 (inactive).

Take `COCCNC(=O)OCC1CCCC2(CC(OC(=O)NCCc3ccc(F)cc3)CC(CCC(=O)N[C@@H](C)C(=O)OC)O2)O1` (stereo not given in full): the composite z-score in assay [1] is 0.456; in assay [3] it was 0.0228; in assay [4], -0.144; in assay [5] it was 0.245; in assay [6], 0.292; in assay [7] it was -0.0037. Moreover, the composite z-score in assay [8] stood at 1.3; in assay [9], 0.581; in assay [10], 0.769; in assay [11], 1; in assay [12] it was 1.12; in assay [13], 0.104. Further, the composite z-score amounted to 0.895 in assay [14]; 1.26 in [15]; 1.18 in assay [16]; 0.969 in [18]; 0.618 in assay [19]. In assay [2], the composite Z-score was -0.126 (inactive). The figures for the z-score in [17] and in assay [20] were 1.28 and 0.349 (inactive), respectively.

Consider `COCCCNC(=O)[C@]1(Cc2ccccc2)N=C(c2ccc(OCCCO)cc2)O[C@@H]1c1ccccc1`, for which the composite z-score is 0.998 in assay [1]; 0.108 in assay [3]; 0.0745 in assay [4]; 0.726 in assay [5]; 3.09 in assay [6]; 0.401 in [7]. The composite z-score was 1.31 in [8]; -0.547 in assay [9]; 1.02 in assay [10]; 1.26 in [11]; 1.23 in assay [12]; 1.03 in [13]. In addition, the composite z-score in assay [14] was 0.99; in [15], 0.355; in [16], 0.827; in assay [18], -0.334; in assay [19], 1.09. Also, the composite Z-score in [2] was 0.12 (inactive). Also, the z-score in assay [17] is 0.549; in assay [20] it was -0.515 (inactive).

As to `CC(CCC(=O)OC[C@H]1O[C@H](C#Cc2ccccc2)C=C[C@@H]1Oc1ccc(C)cc1)=NOC[C@@H](O)COCc1ccco1`, the composite z-score in [1] is -0.515; in assay [3] it was -0.781; in assay [4] it was -0.306; in assay [5], -0.451; in [6] it was -0.128; in assay [7] it was -0.547. Besides, the composite z-score in [8] was -1.96; in assay [9] it was -3.83; in [10], -3.95; in assay [11] it was -1.01; in [12] it was -0.569; in assay [13], -1.1. In addition, the composite z-score was -2.18 in assay [14]; -2.24 in assay [15]; -3.21 in [16]; -2.17 in assay [18]; -0.452 in assay [19]. Besides, the composite Z-score in [2] was -0.142 (inactive). The z-score in assay [17] was -0.718; in assay [20], -0.889 (inactive).

In the case of `O=C1[C@H]2[C@H]3[C@H](O)[C@H](O)CC(=NO[C@@H]4O[C@H](CO)[C@@H](O)[C@H](O)[C@H]4O)[C@@H]3CC[C@H]2C(=O)N1Cc1ccccc1`, the composite z-score in assay [1] is -0.0679; in assay [3] it was 0.0744; in assay [4], -0.0623; in [5] it was -0.568; in assay [6] it was -0.658; in [7] it was 0.0054. Further, the composite z-score in assay [8] is 0.64; in assay [9], -0.293; in assay [10] it was -0.664; in assay [11], -0.58; in assay [12] it was -0.623; in assay [13], 0.593. The composite z-score was -0.247 in [14]; -0.303 in assay [15]; 0.16 in assay [16]; 0.289 in [18]; -0.0706 in assay [19]. Also, the composite Z-score in [2] is 0.0769 (inactive). The z-score in assay [17] was 0.129; in [20], 0.4 (inactive).
